# From PubChem BioAssay
# Values without a mark were called inactive. How the calls were made is not given here. Where a SMILES comes first, the peptide text is derived from it. [ ]: non-standard residue; d: D form. ξ: configuration not given here. ξV = CC(C)C(N)C(=O)O
# Biological target: Pantothenate synthetase (Mycobacterium tuberculosis (strain ATCC 25618 / H37Rv)) (UniProt P9WIL5)
# Experiment: Coupled enzyme confirmation of inhibitors against recombinant Mtb PanC (AID 375);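 further: 0% = full reaction with vehicle and 100% = no enzyme background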
# Details: coupled enzyme assay; at 10 µM, hits give high values
# Chain of Pantothenate synthetase (Mycobacterium tuberculosis (strain ATCC 25618 / H37Rv)) (P9WIL5 whole entry, looked up): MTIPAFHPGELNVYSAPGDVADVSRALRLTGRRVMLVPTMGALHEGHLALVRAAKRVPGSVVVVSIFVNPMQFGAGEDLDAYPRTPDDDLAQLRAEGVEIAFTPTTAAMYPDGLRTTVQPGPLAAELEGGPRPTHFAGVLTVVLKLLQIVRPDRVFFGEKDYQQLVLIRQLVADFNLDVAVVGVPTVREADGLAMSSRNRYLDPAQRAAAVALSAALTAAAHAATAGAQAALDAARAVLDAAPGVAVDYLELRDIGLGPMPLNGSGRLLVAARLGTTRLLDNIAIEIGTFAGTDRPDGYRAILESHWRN
row,SMILES,inhibition [%]
1,COc1ccc(-c2nn(-c3ccccc3)cc2/C=N/n2cnnc2)cc1OC,9
2,COc1cc(NS(=O)(=O)c2ccc(N)cc2)nc(OC)n1,0
3,CC1Oc2ccccc2N(CC(=O)NCc2cccs2)C1=O (configuration not stated),0
4,CC1(C)CC(=O)CC(C)(C)N1OC(=O)c1ccccn1,0
5,CN(C)c1ccc(C=Nc2ccc(N(C)C)cc2)cc1,0
6,O=C1C2ON(c3ccc(Cl)cc3)C(c3ccco3)C2C(=O)N1c1ccccc1 (configuration not stated),0
7,COc1cc(OC)cc(C(=O)NCc2n[nH]c(=S)n2-c2ccccc2OC)c1,0
8,Cc1nc(NC2=NCN(CCN3CCOCC3)CN2)nc2c(C)cccc12,0
9,CC(Oc1ccc2oc(-c3ccccc3)c(C(=O)O)c2c1)C(=O)O (configuration not stated),0
10,C=CCOc1ccc(CN(C)CC(=O)N(CC(C)C)c2c(N)n(CC(C)C)c(=O)[nH]c2=O)cc1,0
11,CS(=O)(=O)N(CC(=O)N1CCCCCC1)c1ccc(Br)cc1,0
12,O=C(NCC(=O)N(c1cccnc1)C(C(=O)NC1CCCCC1)c1cccnc1)c1ccco1 (configuration not stated),0
13,CCn1cc(C(=O)NCC2COc3ccccc3O2)c2cc(OC)c(OC)cc2c1=O (configuration not stated),11
14,CCN(CC)CCOC(=O)c1cccc(OC)c1,0
15,COCc1nnc(SCC(=O)NC(C)c2ccccc2)n1-c1ccccc1 (configuration not stated),4
16,CCCCCn1c(CN2CCN(C(=O)c3ccco3)CC2)nc2c1c(=O)n(C)c(=O)n2C,1
17,C=CC(O)(C#CCN(CC)CC)c1ccccc1 (configuration not stated),3
18,CCOC(=O)CCCOC(=O)c1ccc(S(=O)(=O)N(C)C)cc1,0
19,COc1ccc(C)cc1-n1nnnc1SC/C(O)=C(\C#N)c1nc2ccccc2[nH]1,4
20,CCOc1ccc(NCc2nnc(SCC(=O)Nc3cc(C)on3)n2-c2ccccc2OC)cc1,13
21,COC(=O)Cc1c(C)nc2nc(-c3ccco3)[nH]n2c1=O,2
22,COc1ccccc1NC(=O)CSc1nnc(Cn2nnc(-c3ccccc3)n2)n1-c1ccccc1,0
23,O=C1NC2=C(C(=O)CCC2)C(c2ccc3ncccc3c2)N1 (configuration not stated),0
24,COCC(=O)N(Cc1ccccc1)c1ccccn1,4
25,O=C(COc1nnc2ccccn12)N1CCN(S(=O)(=O)c2ccccc2)CC1,1
26,COC(=O)c1c(NC(=O)C2CC=CCC2C(=O)O)sc(C(N)=O)c1C (configuration not stated),1

row,SMILES,inhibition [%]
1,COc1ccccc1OCCOc1ccccc1/C=N/n1cnnc1,6
2,Cc1cc(NC(=O)c2cc3ccccc3o2)cc(C)c1OCC(=O)N1CCOCC1,0
3,O=C1CSC(=Nc2ccc(O)cc2)N1c1ccc(O)cc1,0
4,CC1CC(NC(=O)c2cnc3n(c2=O)CCS3)CC(C)(C)C1 (configuration not stated),5
5,O=C1CC(c2ccco2)CC(O)=C1C=NCC1NCCc2ccccc21 (configuration not stated),0
6,N#Cc1c(SCC(=O)N2CCOCC2)nsc1SCC(=O)N1CCOCC1,0
7,Cc1cc(N2C(=O)C3C4C=CC(C4)C3C2=O)ccc1Br (configuration not stated),0
8,CC(C)c1nc(NCC2CCCO2)c(C#N)c2c1COC(C)(C)C2 (configuration not stated),3
9,CCOC(=O)c1ccc(NC(=O)CSc2n[nH]c(-c3ccncc3)n2)cc1,5
10,O=C(/C=N/O)Nc1cccnc1,0
11,Cc1c(NC(=O)c2ccc(Br)o2)c(=O)n(-c2ccccc2)n1C,0
12,O=C(CCN1C(=O)C2C3C=CC(C3)C2C1=O)NCCc1ccccc1Cl (configuration not stated),0
13,Nc1nc(N2CCCCC2)nc(N(c2ccccc2)c2ccccc2)n1,3
14,Cn1nnnc1SCC(=O)Nc1ccccc1-c1ccccc1,2
15,C=C(C)Cn1c(N2CC(C)CC(C)C2)nc2c1c(=O)[nH]c(=O)n2C (configuration not stated),0
16,CCCC1c2ccc(C)n2CCN1C(=O)Nc1ccccc1Cl (configuration not stated),1
17,Cc1ccc(N2C(=O)c3ccccc3C2O)nc1 (configuration not stated),1
18,CCCn1c2c(c(O)c(C(=O)NC)c1=O)CCCC2,5
19,CCOC(=O)N1CCC(NC(=O)c2ccc3c(c2)N(CC)CCS3)CC1,5
20,COc1ccc(/C=N/n2c(SC)nnc2-c2ccccc2)cc1C,0
21,CC(C)CC(=O)N1CCN(S(=O)(=O)c2ccc(F)cc2)CC1,0
22,CC(=O)NC(C(=O)NCC(N)=O)C(C)C (configuration not stated) (Ac-[ξV]-Gly-NH2),0
23,C=CCN1C(=O)C2(C(C#N)=C(N)Oc3n[nH]c(CCC)c32)c2ccccc21 (configuration not stated),0
24,O=C(Cn1cccc1C(=O)c1ccccc1)NCCN1CCOCC1,0
25,Cc1nn(C(=O)c2ccccc2)c2c1C(=O)CC(C)(C)C2,0
26,COc1ccc(C2C(=O)N(C3CCCCC3)CC(=O)N2Cc2ccco2)cc1 (configuration not stated),6

row,SMILES,inhibition [%]
1,COCCCNS(=O)(=O)c1ccc2c(c1)CCN2C(C)=O,0
2,COc1ccc(C2=NOC(C(=O)NCCCN3CCOCC3)C2)cc1 (configuration not stated),5
3,COc1cccc(-c2csc3nnc(SCC(=O)c4ccc(NC(C)=O)cc4)n23)c1,1
4,O=C1CN=C(Nc2cccc(C(F)(F)F)c2)N1C1CCCC1,0
5,Cc1c(C(=O)NCc2ccccc2)oc2c1C(=O)CCC2,0
6,COc1cccc(-c2cc(C(=O)N3CCc4ccccc4C3)no2)c1,10
7,COCCNC(=O)C(c1ccc(O)cc1)N(Cc1ccco1)C(=O)CCC(=O)Nc1nccs1 (configuration not stated),1
8,O=C(C1CC1)N1CCc2cc(Br)cc(S(=O)(=O)N3CCOCC3)c21,3
9,Cc1ccn2cc(CCNC(=O)CC(C)(C)C)nc2c1,0
10,CCCN1C2CCCC1CC(NC(=O)c1ccccc1F)C2 (configuration not stated),2
11,O=C(CCCCCn1c(SCc2ccncc2)nc2ccccc2c1=O)NCc1ccco1,0
12,COC(=O)C(F)(F)Sc1c(C)[nH]c2ccccc12,3
13,O=C(CSc1nnc(CNC(=O)c2c(F)cccc2Cl)o1)c1ccccc1,0
14,CCOC(=O)CSc1nc2sc(C)c(C)c2c(=O)n1C,0
15,O=C(NCC1CCCO1)C1CCCN(S(=O)(=O)c2cccc3nsnc23)C1 (configuration not stated),4
16,CCOC(=O)CNC(=O)Nc1ccccc1C(=O)OC,6
17,c1ccc(N2CCN(Cc3ccnc4ccccc34)CC2)cc1,2
18,O=C(Cn1c(-c2cncs2)nc2ccccc21)NC1CCCC1,0
19,COCCN(CCOC)c1ncnc2c1cnn2-c1ccccc1,0
20,CCCCC(=O)Nc1c(O)c2ccccc2[nH]c1=O,0
21,CCC(C)(C)NC(=O)C(OC(=O)c1ccco1)c1ccccc1OC (configuration not stated),0
22,CCOc1cccc(OCCCCn2ccnc2)c1,0
23,COc1ccc(OC)c(S(=O)(=O)Nc2ccccc2C(=O)O)c1,6
24,CCOC(=O)c1ccccc1NC(=O)COC(=O)C1=COCCO1,0
25,COc1ccc(C(C)N2CC34C=CC(O3)C(C(=O)OCC(C)C)C4C2=O)cc1 (configuration not stated),9
26,NCC(O)COc1ccc2c(c1)OCO2 (configuration not stated),0

row,SMILES,inhibition [%]
1,O=C(Cn1nc(C(F)(F)F)c2c1CCCC2)NCCN1CCOCC1,5
2,CCC1Oc2ccccc2N(CC(=O)Nc2ccc(OC)cc2OC)C1=O (configuration not stated),0
3,CC1=C(C(N)=O)C(c2ccccn2)n2nc(-c3ccccc3Cl)nc2N1 (configuration not stated),5
4,O=C(NCCCN1CCOCC1)c1cc(-c2ccc(Cl)cc2)on1,4
5,O=C(O)c1cc(-c2ccccc2Cl)n[nH]1,2
6,NC1=NC(c2ccc(Br)cc2)n2c(nc3ccccc32)N1 (configuration not stated),0
7,O=C(CSc1ccccc1C(=O)NCCCN1CCCC1=O)NCc1ccco1,5
8,COC(=O)Nc1nc2c(C)cccc2s1,0
9,COc1ccc(NC(=O)CN2CCCCC2)cc1,0
10,CC1CN(C(=O)CSc2nnc(-c3ccc(Cl)cc3)n2C)CC(C)O1 (configuration not stated),0
11,CCN1CCN(S(=O)(=O)c2ccc(S(=O)(=O)N(CC)Cc3ccccc3)cc2)CC1,7
12,CCCCc1cc(=O)oc2cc(C)cc(OC(C)C(=O)O)c12 (configuration not stated),0
13,Clc1ccc(OCc2nnc(SCCN3CCCCC3)n2Cc2ccco2)cc1,0
14,CN(C)C(CNc1nnnn1-c1ccccc1)c1ccco1 (configuration not stated),2
15,CC(=O)Nc1cccc(OCC(O)Cn2cnc3ccccc32)c1 (configuration not stated),0
16,O=C(c1noc2c1CCc1ccccc1-2)N1CCOCC1,0
17,Cc1cc(NC(=O)c2cc(-c3ccco3)on2)n(-c2ccccc2)n1,0
18,COc1ccc(-c2nc(CS(=O)CC(=O)NCc3ccccn3)c(C)o2)cc1 (configuration not stated),0
19,CC(C)NC(=O)CSc1nc2ccccc2n1-c1ccccc1,1
20,CCn1c(SCC(=O)Nc2ccc(C(=O)OC)cc2)nnc1-c1cccs1,3
21,Cc1cccc(-n2ncc3c(N(CCO)CCO)ncnc32)c1,0
22,C=Cn1c(N2CCOCC2)nc2c1c(=O)[nH]c(=O)n2C,16
23,CSc1nc(C)c(C(=O)Nc2ccccc2)c(C)c1C#N,0
24,Cc1nc2c(-c3ccccc3)c(C)[nH]n2c(=O)c1Cl,0
